Screening data: PubChem BioAssay, several laboratories
SMARCA2 activ = SMARCA2 function activation, primary screen; 370,000 compounds, 1% hits; activation, % at 9.1 µM; MG213 cells, MMTV-luciferase reporter, dexamethasone, overnight; in the data active means activation above about 7.8%;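 further: 0% = vehicle wells and 100% = reference activator wells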
GASC-1 inh = blocks human GASC-1 demethylase activity | GST-JMJD2C(1-420) H3K9me3 demethylation, DELFIA europium | Q9H3R0 | 330,000 compounds, 0.069% hits | inhibition, % at 2.35 µM | AID 2099;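 active means more than half of a compound's replicate wells show inhibition beyond 50%, single wells judged on their own value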;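 further: signal counts dimethyl H3K9 product captured on neutravidin plate; 0% = median of DMSO wells and 100% = 0.3 times that DMSO median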
Target sequence (Q9H3R0 1-420 limits assumed): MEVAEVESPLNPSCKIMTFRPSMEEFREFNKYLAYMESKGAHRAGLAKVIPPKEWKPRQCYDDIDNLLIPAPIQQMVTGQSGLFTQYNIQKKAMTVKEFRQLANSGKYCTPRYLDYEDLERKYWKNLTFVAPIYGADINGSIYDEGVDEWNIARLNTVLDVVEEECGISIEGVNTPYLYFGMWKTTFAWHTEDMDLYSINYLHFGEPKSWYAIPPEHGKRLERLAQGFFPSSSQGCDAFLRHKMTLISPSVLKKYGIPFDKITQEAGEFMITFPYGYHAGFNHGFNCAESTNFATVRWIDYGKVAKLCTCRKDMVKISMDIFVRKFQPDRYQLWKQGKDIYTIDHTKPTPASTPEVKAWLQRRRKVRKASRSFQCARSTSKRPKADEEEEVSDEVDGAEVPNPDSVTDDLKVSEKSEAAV
Exocytosis inh = blocks lytic granule exocytosis | TALL-104 LAMP-1 surface exposure, flow cytometry; cells stimulated with thapsigargin and PMA | inhibition, % at 10 µM | 360,000 compounds, 0.66% hits | AID 651702;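 active means inhibition above about 55%, limit read from the data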
PfM18AAP inh = PfM18AAP enzyme inhibition. recombinant PfM18AAP, H-Glu-NHMec fluorogenic cleavage. 290,000 compounds, 1.2% hits. AID 1822. inhibition, % at 7.35 µM;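 active means inhibition above the campaign mean inhibition over all tested compounds plus 3 SD, cut at about 28% in these data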;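 further: 0% = plate median of test compound wells and 100% = 2 mM ZnCl2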
beta cell repl = inducers of beta-cell replication in MIN6 cells | MIN6 cells proliferation, ATPlite luminescence, 48 h; cells starved in 0.2% serum; 100% = growth in 10% serum | proliferation, % at 10 µM | 330,000 compounds, 0.29% hits;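 active means compounds whose signal lies at least 3.5 SD above the mean of all wells on their plate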;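 further: 0% = DMSO-treated cells in low-serum medium and 100% = 10% serum control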
ALR inh = blocks human ALR sulfhydryl oxidase activity | inhibition, % (test concentration not listed) | purified ALR, DTT oxidation, H2O2 HRP-luminol luminescence | AID 485317 | 290,000 compounds, 3.8% hits | P55789;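 active means mean replicate inhibition above about 79%, with every replicate also reaching it, limit read from the data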
Target sequence (P55789 whole entry, looked up): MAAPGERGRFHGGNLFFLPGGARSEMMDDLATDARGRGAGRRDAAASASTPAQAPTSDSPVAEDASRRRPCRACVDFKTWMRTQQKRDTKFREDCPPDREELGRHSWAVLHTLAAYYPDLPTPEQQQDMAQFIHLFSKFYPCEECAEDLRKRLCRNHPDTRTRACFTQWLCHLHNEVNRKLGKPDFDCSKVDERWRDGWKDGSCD
Active calls of the source: *; x = no result shown. Only some compounds are listed: those with a hit (about 5.4% of all), similar ones and a draw of the others.

SMILES	SMARCA2 activ	GASC-1 inh	Exocytosis inh	PfM18AAP inh	beta cell repl	ALR inh
O=C(C1CC1)N1CCN=C1SCc1ccccc1	-0.5	3.6	-5.0	-0.3	2.9	-0.7
CCO[C@@H]1OC(C(=O)NC2CC2)=C[C@H](c2c[nH]c3ccccc23)[C@H]1CCCO	0.7	52.4*	2.4	x	-5.6	6.6
Clc1ccccc1C1SCC2Nc3ccccc3CN21 (configuration not stated)	3.4	-2.7	1.8	5.3	-0.3	98.1*
COc1ccc(CN2CCC(CNC(=O)Nc3ccccc3)CC2)cc1	-4.1	x	x	x	x	x
Oc1cccnc1SCc1ccccc1	0.3	4.7	2.5	x	-2.6	40.8
CC(C)[C@H](NC(=O)C1CCCC1)C(=O)N1CCC[C@H]1C(=O)NCCc1ccccc1Cl	-0.7	x	x	x	x	x
CC(=O)/C(=N/Nc1cccc(Cl)c1)N1CCOCC1	-2.3	6.0	-2.3	-6.6	-0.8	98.2*
COC(=O)c1cc2c(c3c4cc(OC)ccc4n(S(=O)(=O)c4ccccc4)c13)C(=O)N(Cc1ccc(C(F)(F)F)cc1)C2	-2.0	x	x	x	x	x
Nc1cccc(C(=O)Nc2ccc3nc(-c4cccnc4)[nH]c3c2)c1	-3.9	-10.5	6.7	1.9	-0.7	99.3*
Cc1ccsc1/C=N\NC(=O)c1cc(C(C)(C)C)[nH]n1	5.0	10.6	10.5	-2.6	-3.0	89.4*
COC(=O)[C@]1(C)CN(C(=O)OC(C)(C)C)C2=C1C(=O)C[C@](C)(C(=O)OC(C)(C)C)C2	-2.3	x	x	x	x	x
CC(C)NC(=O)N[C@@H]1C[C@@H]2O[C@H](CO)CC[C@@H]2O[C@@H]1CCc1ccc(-c2ccccc2F)cc1	-1.1	x	x	x	x	x
Cc1ccc(-c2cc(C(=O)NN=C/C=C/c3ccco3)[nH]n2)cc1C	-6.6	x	x	x	x	x
O=C(COc1ccc(Nc2ccccc2)cc1)OCC(=O)N1CCCCC1	0.2	6.6	0.8	28.7*	-3.4	x
NS(=O)(=O)c1ccc(CCNC(=O)CN2CCN(c3ccccc3O)CC2)cc1	3.6	-5.0	-1.2	5.2	-3.0	98.9*
O=C(CSc1ncnc2ccccc12)NCC(=O)c1ccccc1	-2.3	10.0	0.3	-0.6	3.7	96.9*
CC(C)=C1C(=O)NN(c2ccc(F)c(Cl)c2)C1=O	4.2	-16.1	-2.1	-48.4	-1.6	94.2*
COc1ccc(C(=O)CSc2nnc(CNC(=O)c3ccc(S(=O)(=O)N(C)C)cc3)o2)cc1	-1.9	17.3	-4.3	3.3	-1.0	98.0*
COC(=O)[C@]12C[C@H](CC(=O)NCc3cccs3)C(=O)N(Cc3ccc(Cl)cc3Cl)C1=C[C@H](C1CCCC1)O[C@@H]2C	-3.1	x	x	x	x	x
O=C(C(=O)N1CCN(C(=O)c2cc(C(F)(F)F)cc(C(F)(F)F)c2)CC1)c1cccc(C(F)(F)F)c1	-1.7	x	x	x	x	x
CC(C)Cn1nc(NS(=O)(=O)c2cccc3nonc23)c2cc3ccccc3nc21	-0.6	9.8	7.0	2.6	-1.7	97.3*
CCCCCCCCN1C(=O)[C@@H](CC(=O)N2CCN(C(=O)c3ccco3)CC2)C[C@@]2(C(=O)OC)C1=C[C@H](C1CCCC1)O[C@@H]2C	-2.8	x	x	x	x	x
Cc1cc(NCCOCCO)n2ncc(-c3ccc(Cl)cc3)c2n1	-1.8	-10.4	-3.1	4.6	-4.0	98.2*
NC(=O)c1ccc(CSc2nc3ccccc3s2)cc1	2.0	2.4	-0.3	-0.6	-2.0	92.2*
COCCCn1c(=O)/c(=C\c2ccccc2OC(C)C)s/c1=C(/C#N)C(=O)Nc1ccc(C(=O)O)cc1	1.1	19.4	3.3	7.1	-5.3	7.0
SMILES	SMARCA2 activ	GASC-1 inh	Exocytosis inh	PfM18AAP inh	beta cell repl	ALR inh
COc1ccc(C2=Nn3c(nnc3-c3ccccc3OC)SC2)cc1OC1CCOC1 (configuration not stated)	7.6	-3.1	8.4	x	-3.1	-0.2
COc1cc(Br)cc(CN2CCN(c3ncccn3)CC2)c1O	-1.3	3.0	-18.0	1.9	-0.9	98.4*
CSc1ccc(/C=N/Nc2nc(C)cc(=O)[nH]2)cc1	0.2	-14.5	2.6	-4.3	-1.7	17.3
Nc1c(N)c2ccccc2oc1=O	-2.5	-0.7	-4.0	1.5	-3.0	6.2
Cc1nn(CC2CCCCC2)c(N)c1-c1ccccc1	2.6	-3.5	4.1	-4.1	-5.4	98.2*
COc1ccc(N2C(=O)c3n[nH]c(C)c3C2c2cccc(C(F)(F)F)c2)cc1 (configuration not stated)	-4.0	x	x	x	x	x
O=S(=O)(c1ccc2ccccc2c1)N1CCN=C1SCc1cccnc1	1.9	-7.0	0.8	-2.7	-3.4	99.0*
COC(=O)N1CCCCC1c1cc(C(=O)NCc2cccnc2)no1 (configuration not stated)	-3.7	x	-0.9	x	x	x
O=C(NNc1nc2c(F)cccc2s1)c1ccc(F)cc1	-3.0	6.5	-3.8	30.3*	4.6	-8.2
O=C(NNc1ccccc1)C(CCO)C(=O)NNc1ccccc1	-4.3	19.8	-0.9	3.4	0.6	97.9*
Cc1cccc(C2CC3(CC(C)(C)NC(=S)N3)Oc3cc(O)ccc32)c1 (configuration not stated)	1.8	-0.7	-1.4	7.3	-2.2	2.4
COC(=O)[C@]12C[C@H](CC(=O)N3CCC(c4ccccc4)CC3)C(=O)N(CCc3ccc(OC)c(OC)c3)C1=C[C@H](C1CCCC1)O[C@@H]2C	-1.4	x	x	x	x	x
CN(Cc1ccccc1F)C(=O)C1CCCN(c2ncccn2)C1 (configuration not stated)	-5.8	x	x	x	x	x
CCN(CC)CCOC(=O)c1ccc(N/C=C(/C#N)c2nc(-c3ccc(OC)c(OC)c3)cs2)cc1	1.4	-16.8	63.9*	4.4	-4.0	0.4
O=S(=O)(c1cccs1)N1CCC(c2cn3ccccc3n2)CC1	0.6	x	x	x	x	x
CC1(C)CC(=O)c2cc(C(=O)NNc3ccccc3)c(=O)n(-c3ccccc3)c2C1	-1.4	-1.5	-1.3	3.5	-1.0	97.5*
Cc1ccc(NCC(=O)N/N=C/c2ccc(OC(=O)c3ccco3)cc2)cc1	4.4	91.6	13.1	1.3	-1.9	99.1*
Nc1ccc(N2CCCCCC2)cc1	x	x	x	13.9	-6.2	98.5*
Cc1ccc(NC(=O)COC(=O)CSC(=S)N2CCOCC2)cc1	0.9	16.5	0.5	6.3	-1.3	98.3*
O=C1OCC2=Nc3cccc4cccc(c34)N12	-4.4	x	x	x	x	x
C=CCNC(=S)N1C[C@H]2CON(C)[C@H]2C[C@H]1c1ccccc1Br	3.1	x	x	x	x	x
CCOC(=O)c1cn(CC)c2cc(N3CCSCC3)c(F)cc2c1=O	1.9	0.1	0.2	1.6	-1.8	98.8*
CCC(=O)N1CCCC(C)(C(=O)Nc2ccc3oc(CC)nc3c2)C1 (configuration not stated)	-3.3	x	0.0	x	x	x
CC(=O)c1cc(-c2cccc([N+](=O)[O-])c2)c(=O)n2c1CCC2	-1.3	x	x	x	x	x
